Reference: PubChem BioAssay
Activity calls are given as the source filed them.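 How the source made its calls, unless noted: active means compounds whose cell count with miR-34 switched on is under 0.7 times the count with it off; inactive means the rest.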

How the values were obtained:
[1] = sensitizers of A549 cells to miR-34 induction, primary screen, imaging, A549 dox-inducible miR-34, nuclei and caspase counts (AID 1347080); conditions: A549 miR-34 inducible, Hoechst nuclei count, 48 h
[2] = survival rescue of mitochondrial mutant cells in low glucose, primary screen, MELAS cybrids, Rieske KO mouse fibroblasts, CellTiter-Glo (AID 1508586;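 active means mean z-score across replicates of 1.96 or higher in either the MELAS or the Rieske mutant cell line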;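 further: z relative to plate mean and SD of compound and empty wells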)
[3] = system: Hepatitis C virus NS3 helicase; test: HCV NS3 helicase inhibitors, primary screen, biochemical, fluorescence polarization, LOPAC1280 library (AID 687035; in the data active means inhibition above about 37%); conditions: Purified HCV NS3 helicase, Cy5-dT15 ssDNA binding fluorescence polarization; stronger effect = higher value; concentration not given here
[4] = Cy5 fluorescence quenching or enhancement artefacts, artefact control for HCV NS3 helicase inhibitor project, biochemical, LOPAC1280 (AID 687037; call rule not given here); conditions: Cy5-DNA-NS3h complex fluorescence interference counterscreen
[5] = phospholipid biosynthesis inhibitors in animal cells, primary screen, cell-based, LOPAC library, screen 4 (AID 1347384; call rule not given here); conditions: phospholipid biosynthesis inhibition screen, at 10 µM
[6] = viability rescue of complex I mutant cybrids, primary screen, cell-based, galactose medium, ATP luminescence (AID 1645843;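 active means z-score of at least 1.8 in each of two replicates, scored against plate mean and spread of sample wells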;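 further: positive z means more ATP and so rescue of galactose-driven cybrid death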); conditions: complex I mutant cybrid cells, 72 h, stronger effect = higher value
[7] = measured here: relative caspase fold change +Dox/-Dox
[8] = measured here: total cells with miR-34 induction, stronger effect = lower value
[9] = measured here: total cells without miR-34 induction
[10] = MELAS cybrid survival, CellTiter-Glo 48 h, stronger effect = higher value
[11] = Rieske KO mouse fibroblast survival, CellTiter-Glo 72 h
[12] = stronger effect = lower value, cell number ratio, induced over uninduced

| Structure (SMILES) | fold change ([1]; stronger effect = lower value) | fold change [1, 7] | cell count [1, 8] | cell count [1, 9] | z-score [2, 10] | z-score [2, 11] | fold change [1, 12] | inhibition [3] | fluorescence ratio (interference) [4] | outcome [5] | z-score [6] |
| --- | --- | --- | --- | --- | --- | --- | --- | --- | --- | --- | --- |
| Cc1sc2c(c1C)C(c1ccc(Cl)cc1)=NC(CC(=O)OC(C)(C)C)c1nnc(C)n1-2 (stereo unspecified) | 0.954 (inactive) | 0.485 | 5260 | 5520 | 0.154 (inactive) | -3.85 | – | – | – | – | – |
| CN1CCN(c2nc3ccccc3nc2Cl)CC1 | – | 0.445 | 7800 | 8250 | -0.222 (inactive) | -0.11 | 0.946 (inactive) | – | – | – | – |
| CC1CC[C@H]2C(C)C(=O)O[C@@H]3O[C@@]4(C)CC[C@@H]1[C@]32OO4 (stereo partly specified) | – | 0.744 | 6910 | 7540 | -0.427 (inactive) | 0.217 | 0.916 (inactive) | – | – | – | – |
| COC1CCC(OC2C[C@H]([C@]3(C)CC[C@]4(CC(O)C(C)[C@@H](C(C)C=C(C)C(=O)C(C)CC(C)C(=O)O)O4)O3)O[C@]3(O[C@@H]([C@H]4O[C@@](O)(CO)C(C)CC4C)CC3C)C2C)OC1C (stereo partly specified) | – | 1.13 | 874 | 918 | 0.291 (inactive) | -2.77 | 0.953 (inactive) | – | – | – | – |
| O=c1[nH]c2ccc(Cl)cc2c(NC2CN3CCC2CC3)c1-c1nc2ccccc2[nH]1 (stereo unspecified) | – | 1.09 | 1120 | 1200 | 1.28 (inactive) | -3.49 | 0.941 (inactive) | – | – | – | – |
| Cc1c(N)nc(C(CC(N)=O)NCC(N)C(N)=O)nc1C(=O)NC(C(=O)NC(C)C(O)C(C)C(=O)NC(C(=O)NCCc1nc(-c2nc(C(=O)NCCC[S+](C)C)cs2)cs1)C(C)O)C(OC1OC(CO)C(O)C(O)[C@H]1OC1OC(CO)C(O)C(OC(N)=O)C1O)c1cnc[nH]1 (stereo partly specified) | – | 0.471 | 3100 | 2960 | -0.352 (inactive) | -0.104 | 1.05 (inactive) | – | – | – | – |
| N#CC(OC1OC(COC2OC(CO)C(O)C(O)C2O)C(O)C(O)C1O)c1ccccc1 (stereo unspecified) | 0.82 (inactive) | 1 | 6790 | 8280 | -0.2 (inactive) | -0.452 | – | – | – | – | – |
| CCN1C[C@@]2(COC)C3[C@@H](OC)C4[C@@H]1C3([C@@H]1C[C@@]3(O)[C@H](OC(=O)c5ccccc5)[C@@H]1[C@]4(OC(C)=O)[C@@H](O)[C@@H]3OC)[C@H](OC)C[C@H]2O | 1.01 (inactive) | 1.67 | 10600 | 10500 | – | – | – | -4% (inactive) | 1 (inactive) | inactive | 0.075 (inactive) |
| COc1ccc(S(=O)(=O)N(CCO)c2ccccc2CN(C)CC=Cc2ccc(Cl)cc2)cc1 | – | 0.634 | 5210 | 5560 | -0.474 (inactive) | -0.774 | 0.937 (inactive) | – | – | – | – |
| CC1CC[C@@]2(OC1)O[C@H]1C[C@H]3[C@@H]4CC=C5CC(O[C@@H]6OC(CO)C(O[C@@H]7OC(C)C(O)C(O)C7O)C(O)C6O[C@@H]6OC(C)C(O)C(O)C6O)CC[C@]5(C)[C@@H]4CC[C@]3(C)[C@@H]1C2C (stereo partly specified) | – | 1.39 | 1180 | 1800 | 2.01 (active) | -1.08 | 0.658 (active) | – | – | – | – |
| NC(N)=NOCCC(N)C(=O)O (stereo unspecified) | 0.949 (inactive) | 1.82 | 9120 | 9610 | – | – | – | 0% (inactive) | 1.1 (inactive) | inactive | 0.49 (inactive) |
| c1cc2c(cc1C1OC[C@H]3C(c4ccc5c(c4)OCO5)OC[C@H]13)OCO2 (stereo partly specified) | – | 0.861 | 8900 | 9620 | -0.349 (inactive) | 0.747 | 0.925 (inactive) | – | – | – | – |
| CCc1cc2c(s1)-n1c(C)nnc1CN=C2c1ccccc1Cl | 0.948 (inactive) | 0.493 | 8260 | 8710 | -0.248 (inactive) | -0.187 | – | – | – | – | – |
| CN(C)C1C(=O)C(C(N)=O)=C(O)[C@@]2(O)C(=O)C3=C(O)c4c(O)cccc4[C@@](C)(O)[C@H]3C(O)[C@@H]12 (stereo partly specified) | – | 0.837 | 7930 | 8840 | -0.21 (inactive) | 0.479 | 0.897 (inactive) | – | – | – | – |
| CC(C)(C)[C@@]1(O)C[C@@H]2OC(=O)C[C@@]23C(=O)O[C@H]2OC(=O)C(O)C213 (stereo partly specified) | – | 1.49 | 8490 | 9500 | -0.286 (inactive) | 0.895 | 0.894 (inactive) | – | – | – | – |
| C#C[C@@]1(O)C=C[C@H]2[C@@H]3CCC4=CC(=O)CC[C@@H]4[C@@H]3CC[C@@]21CC | – | 1.21 | 7070 | 8120 | -0.518 (inactive) | 0.382 | 0.87 (inactive) | – | – | – | – |
| C[C@]12NC(Cc3ccccc31)c1ccccc12 | 0.981 (inactive) | 0.318 | 8080 | 8230 | -0.147 (inactive) | -0.0728 | – | – | – | – | – |
| O=C1CC[C@@]2(O)C3Cc4ccc(O)c5c4[C@@]2(CCN3CC2CC2)C1O5 (stereo partly specified) | 0.922 (inactive) | 4.62 | 8340 | 9040 | 1.92 (inactive) | -1.89 | – | – | – | – | – |
| COc1cc(-n2c(=S)[nH]c3ccccc3c2=O)c(Cl)cc1Cl | 0.878 (inactive) | 0.323 | 6620 | 7540 | 0.632 (inactive) | 1.12 | – | – | – | – | – |
| CC(=O)Nc1ccc(Cc2ccc(NC(C)=O)cc2)cc1 | 0.888 (inactive) | 0.668 | 8350 | 9400 | -0.423 (inactive) | 0.257 | – | – | – | – | – |
| CC1OC(OC2CC(O)[C@]3(CO)[C@H]4C(O)C[C@]5(C)C(C6=CC(=O)OC6)CC[C@]5(O)[C@@H]4CC[C@]3(O)C2)C(O)C(O)C1O (stereo partly specified) | – | 1.17 | 388 | 456 | 0.346 (inactive) | -0.151 | 0.851 (inactive) | – | – | – | – |
| O=[N+]([O-])C=Cc1ccc2c(c1)OCO2 | – | 0.554 | 5450 | 6350 | 0.246 (inactive) | -0.259 | 0.859 (inactive) | – | – | – | – |
